The values that follow come from PubChem BioAssay AID493188 (National Center for Advancing Translational Sciences (NCATS), 2011).

SMILES strings stand for the structures. Records with an inconclusive call do not appear. Calls of active or inactive are those of the source. Calls follow the shape of the dose curve; as a rule, active = well fitted inhibition curve with a large enough effect; inconclusive = small, poorly fitted or top-dose-only effect; inactive = flat fitted curve, though single readings scatter.

Chain of Galactokinase (Homo sapiens) (P51570 whole entry, looked up): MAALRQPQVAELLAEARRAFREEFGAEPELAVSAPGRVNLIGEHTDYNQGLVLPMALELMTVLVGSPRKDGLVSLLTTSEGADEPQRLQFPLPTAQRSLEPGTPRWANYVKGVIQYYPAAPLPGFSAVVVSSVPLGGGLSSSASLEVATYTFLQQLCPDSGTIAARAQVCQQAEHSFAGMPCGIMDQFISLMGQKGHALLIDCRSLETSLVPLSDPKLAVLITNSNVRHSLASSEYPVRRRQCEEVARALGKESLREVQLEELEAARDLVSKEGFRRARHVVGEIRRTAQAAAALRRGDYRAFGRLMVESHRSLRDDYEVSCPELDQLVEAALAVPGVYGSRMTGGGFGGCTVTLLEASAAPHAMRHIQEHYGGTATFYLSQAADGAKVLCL

The target in the experiment is Galactokinase (Homo sapiens) (UniProt P51570). The experiment can be described thus: Confirmation Assay for Inhibitors of Human Galactokinase (GALK): SAR round 2. The following applies: Recombinant GALK, Kinase-Glo ATP depletion luminescence; series mostly up to 57.5 µM. The source says:
NIH Molecular Libraries Probe Production Centers Network [MLPCN] NIH Chemical Genomics Center [NCGC] MLPCN Grant: R03 MH085689-01 Assay Submitter (PI): Kent Lai (University of Utah School of Medicine, 50 N Mario Capecchi Drive, Salt Lake City, UT 84132) NCGC Assay Overview Inherited deficiency of galactose-1-phosphate uridyltransferase (GALT) can result in a potentially lethal disorder called Classic Galactosemia (OMIM 230400). Several lines of evidence indicate that an elevated level of galactose-1-phosphate (gal-1-p), the product of galactokinase (GALK), is a major, if not sole, pathogenic mechanism in patients with classic galactosemia. Therefore, finding inhibitors of GALK is a potential novel therapy for this inherent metabolic disease and is the long term goal of this project. Active compounds observed in the qHTS GALK assay (AID: 1868) were cherry picked and re-screened for validation. GALK (provided by Kent Lai) was assayed using ATP and D-(+)-Galactose (Sigma-Aldrich cat# G0750) as substrates. Promega Kinase-Glo Plus (cat# V3774) technology was used to detect the residual ATP following kinetic reaction. Briefly, the Kinase-Glo Plus contains Ultra-Glo [1] luciferase and D-luciferin which generates a bioluminescence signal from the remaining ATP. Kinase reactions with and without GALK were used as negative and positive controls together with Protein Tyrosine Phosphatase CD45 inhibitor (EMD Bioscience cat# 540215) which is shown to inhibit GALK activity.
NCGC Assay Protocol Summary: Three uL/well of ATP-buffer solution (35 uM ATP, 20mM HEPES pH8.0, 5 mM MgCl2, 60 mM NaCl, 1 mM DTT, 0.01% BSA final concentration) was dispensed into 1536-well, assay plates (Greiner, solid white medium-binding plates) with Aurora Discovery BioRAPTR Flying Reagent Dispenser (FRD; Beckton-Dickenson). Compound and control solution (23 nL) was transferred to the assay plate using the Kalypsys 1536-pin tool apparatus. One uL/well GALK-galactose solution (5 nM GALK, 100 uM galactose, 20 mM HEPES pH8.0, 5 mM MgCl2, 60 mM NaCl, 1 mM DTT, 0.01% BSA final concentration) was then added using the FRD yielding a total kinase reaction volume of 4 uL/ well. After 1 hour of room temperature incubation, 4 uL Kinase-Glo Plus reagent was added for a final assay volume of 8 uL/well. Luminescence was detected with the ViewLux plate reader (Perkin Elmer, Waltham, MA) after 2 min incubation using a 1 sec exposure time and 2x binning.
A general note: In Kinase-Glo more light means more ATP remaining.
Consider `O=C1CCCC2=C1C(c1cccc(Oc3ccccc3)c1)N=C(Nc1nc3ccccc3o1)N2` (configuration not stated), for which the Potency entry is “inactive”.
To `Cc1ccc(C2N=C(Nc3nc4ccccc4o3)NC3=C2C(=O)CCC3)s1` (configuration not stated) belongs 61.1 µM (active); to `O=C1CCCC2=C1[C@@]1(CCC(c3ccccc3)C1)N=C(Nc1nc3ccccc3o1)N2` (some centres not stated), “inactive”; to `COc1cccc(C2N=C(Nc3nc4ccccc4o3)NC3=C2C(=O)CCC3)c1` (configuration not stated), 18.8 µM (active).
The figure for `O=C1CCCC2=C1C(c1ccccc1)N=C(Nc1nc3ccccc3o1)N2` (configuration not stated) is 34.3 µM (active).
On to `Cc1nc(Nc2nc3ccccc3o2)nc2c1CCCC2`, for which the Potency result was “inactive”.
For the compound `Cc1ccc(N(CC(=O)Nc2ccc(OC(F)(F)F)cc2)S(=O)(=O)c2c(C)noc2C)cc1`, the Potency entry is “inactive”.
To `CC(C)(C)C(=O)Nc1ccc2c(c1)C(=O)C(=O)c1ccccc1-2` belongs 2.59 µM (active); to `O=C1CCCC2=C1C(c1ccncc1Cl)N=C(Nc1nc3ccccc3o1)N2` (configuration not stated), 15.3 µM (active); to `O=C1CCCC2=C1C(c1ccccc1C(F)(F)F)N=C(Nc1nc3ccccc3o1)N2` (configuration not stated), 12.2 µM (active).
To `O=C1CCCC2=C1C(c1ccccc1Cl)N=C(Nc1nc3ccccc3o1)N2` (configuration not stated) belongs 2.66 µM (active).
To `CC(C)c1nc(Nc2nc3ccccc3o2)nc2c1CCCC2` belongs “inactive”.
